# According to ChEMBL document CHEMBL1201862, “PubChem BioAssay data set” (2004):
# The whole screen tested about 400,000 compounds, of which about 2,100 (0.53%) were called active. About 14% were inconclusive and are not listed. How the calls were made is not given here. The sample as a whole holds a higher share of actives than the screen did.
# Target: Ataxin-2 (Homo sapiens) (UniProt Q99700)
# Test: qHTS for Inhibitors of ATXN expression.
# Assay type: functional
# Sequence of Ataxin-2 (Homo sapiens) (Q99700 whole entry): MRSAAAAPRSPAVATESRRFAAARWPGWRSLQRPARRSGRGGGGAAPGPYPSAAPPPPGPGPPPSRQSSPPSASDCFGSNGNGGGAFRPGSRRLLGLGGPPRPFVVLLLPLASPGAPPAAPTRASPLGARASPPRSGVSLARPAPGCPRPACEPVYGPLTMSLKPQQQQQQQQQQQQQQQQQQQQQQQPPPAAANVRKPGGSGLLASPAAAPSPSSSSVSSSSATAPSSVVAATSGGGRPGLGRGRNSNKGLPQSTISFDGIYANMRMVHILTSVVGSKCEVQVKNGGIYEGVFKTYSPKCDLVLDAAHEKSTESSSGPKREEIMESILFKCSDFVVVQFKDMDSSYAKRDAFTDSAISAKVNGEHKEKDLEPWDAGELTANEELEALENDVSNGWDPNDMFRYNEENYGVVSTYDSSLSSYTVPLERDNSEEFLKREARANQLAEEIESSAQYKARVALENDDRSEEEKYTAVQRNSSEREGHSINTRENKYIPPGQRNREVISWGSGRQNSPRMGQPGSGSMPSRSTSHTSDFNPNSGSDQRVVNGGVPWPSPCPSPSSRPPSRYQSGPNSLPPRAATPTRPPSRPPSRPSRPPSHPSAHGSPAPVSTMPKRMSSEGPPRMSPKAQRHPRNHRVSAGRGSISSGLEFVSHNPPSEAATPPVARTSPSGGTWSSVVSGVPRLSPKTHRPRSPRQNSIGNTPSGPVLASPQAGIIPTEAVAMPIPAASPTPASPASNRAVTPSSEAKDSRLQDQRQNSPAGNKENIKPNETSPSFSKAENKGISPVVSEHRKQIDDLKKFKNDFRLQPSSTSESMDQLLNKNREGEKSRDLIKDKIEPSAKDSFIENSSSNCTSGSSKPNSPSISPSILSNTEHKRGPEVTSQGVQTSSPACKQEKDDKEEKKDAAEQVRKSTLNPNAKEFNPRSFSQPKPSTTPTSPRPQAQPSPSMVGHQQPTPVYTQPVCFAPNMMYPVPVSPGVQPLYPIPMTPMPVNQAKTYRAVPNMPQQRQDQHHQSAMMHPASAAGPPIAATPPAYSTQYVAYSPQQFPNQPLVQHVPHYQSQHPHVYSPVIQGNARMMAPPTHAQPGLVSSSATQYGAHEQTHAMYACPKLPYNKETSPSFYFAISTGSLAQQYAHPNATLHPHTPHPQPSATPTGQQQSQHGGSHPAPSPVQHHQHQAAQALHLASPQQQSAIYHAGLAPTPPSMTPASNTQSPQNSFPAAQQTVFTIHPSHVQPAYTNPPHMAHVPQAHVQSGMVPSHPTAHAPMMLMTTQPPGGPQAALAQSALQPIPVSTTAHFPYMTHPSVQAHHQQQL
row,SMILES,Potency
1,Nc1c(C(=O)NCc2ccc(Cl)cc2)sc2nc(-c3ccc(F)cc3)ccc12,inactive
2,O=C(CCS(=O)(=O)c1ccccc1)N(CCCN1CCOCC1)c1nc2ccccc2s1,39.8 µM (active)
3,Cc1cccc2cc(C#N)c(NCCNS(=O)(=O)c3ccccc3)nc12,inactive
4,NC(Cc1ccc(F)cc1)c1csc(Nc2nncc3ccccc23)n1 (centres undefined),39.8 µM (active)
5,O=C(NC(=S)N1CCN(c2ccc(C(F)(F)F)cc2[N+](=O)[O-])CC1)c1cccs1,39.8 µM (active)
6,O=c1oc2cc(O)ccc2cc1-c1ccc(F)cc1,inactive
7,O=c1oc2c(CN3CCOCC3)c(O)ccc2cc1-c1ccccc1,inactive
8,COc1ccc(-c2nc3ccc(C)cn3c2CC(C)(C)C)cc1OC,12.6 µM (active)
9,COc1ccc2[nH]c(SCC(=O)NC(C)c3ccccc3)nc2c1 (centres undefined),inactive
10,CCCCCCn1c(=O)[nH]c2nc3cc(N)c(C)cc3nc2c1=O,inactive
11,Cc1ccc(S(=O)(=O)Nc2cc(C)c(O)c(Sc3nnc(C)[nH]3)c2)cc1,inactive
12,Fc1ccc(-c2ncc3ccccn23)cc1,inactive
13,CN1C(=O)c2ccc(NC(=O)c3ccc(Cl)cc3Cl)cc2C1=O,inactive
14,CCOC(=O)N1CCN(C(=O)CSc2nc(O)c3cnn(-c4ccc(C)cc4)c3n2)CC1,inactive
15,COC(=O)c1cc2c(s1)-c1cc(F)ccc1OC2,inactive
16,S=C(NN=C(c1ccccc1)c1ccccn1)N(Cc1ccccn1)Cc1ccccn1,15.8 µM (active)
17,COc1ccc(-c2ccc3c(N)c(C(=O)NC(C)C)sc3n2)cc1OC,inactive
18,NC(=O)CC(NC(=O)Cc1ccc(Br)cc1)c1ccc(NC2CC3CCC2C3)c([N+](=O)[O-])c1 (centres undefined),25.1 µM (active)
19,COCCOC(=O)c1c(N)n(CCCN2CCOCC2)c2nc3ccccc3nc12,inactive
20,C=CCn1nc([N+](=O)[O-])nc1Sc1cccc2cccnc12,39.8 µM (active)
21,COc1cccc(C(=O)Nc2cccc(-c3ccc(N4CCOCC4)nn3)c2)c1OC,inactive
22,O=C(Oc1cc2oc(=O)c3c(c2cc1Cl)CCCC3)c1cccs1,inactive
23,CCn1cc(C(=O)N2CCCC(N3CCN(c4cccc(C(F)(F)F)c4)CC3)C2)cn1 (centres undefined),inactive
24,N#Cc1nc(/C=C/c2ccccc2)oc1NCCCN1CCOCC1,inactive
25,CC(=O)N(Cc1ccccn1)Cc1ccco1,inactive
26,COc1ccc(S(=O)(=O)N(CC(=O)NCc2ccccc2)c2ccc(C)cc2)cc1OC,35.5 µM (active)

row,SMILES,Potency
1,CCN(CC(=O)NCc1cccs1)S(=O)(=O)c1ccc([N+](=O)[O-])cc1,inactive
2,CN1CCN(Cc2c(O)ccc3cc(-c4ccccn4)c(=O)oc23)CC1,inactive
3,COc1cc(/C=C2\SC(=S)N(C(C(=O)O)c3ccccc3)C2=O)ccc1O (centres undefined),17.8 µM (active)
4,Cc1cc(C)n(-c2cc(C(C)(C)C)nc3c(-c4ccccc4)cnn23)n1,inactive
5,COc1cc2c(cc1N/C=C(\C#N)c1nc(-c3ccccc3)cs1)oc1ccccc12,inactive
6,Nc1ncn([C@H]2O[C@@H](CO)[C@@H](O)[C@@H]2O)c(=O)n1,5.01 µM (active)
7,Brc1ccc(OCc2nnnn2-c2ccccc2)cc1,inactive
8,CCOC(=O)C1(CC2CCCCO2)CCN(S(=O)(=O)c2ccccc2)CC1 (centres undefined),inactive
9,CC1CCN(S(=O)(=O)c2ccc3c4c2CC(=O)N4CC(C)S3)CC1 (centres undefined),31.6 µM (active)
10,CCOC(=O)Nc1ccc2c(c1)C(=NNC(N)=S)c1ccccc1-2,31.6 µM (active)
11,O=C1c2cccc3c(N4CCCCC4)ccc(c23)C(=O)N1c1ccccc1O,inactive
12,O=C1C2C(c3ccccc3)CC=CC2[C@H](c2ccc(C(F)(F)F)cc2)N1Cc1ccccc1 (some centres undefined),15.8 µM (active)
13,O=C(Nc1nc2c(s1)CN(Cc1ccccc1)CC2)C1CCC1,inactive
14,COc1ccc(NC2=C(C(C)=O)C(c3ccc(OC)cc3)C(C(C)=O)C(C)(O)C2)cc1 (centres undefined),inactive
15,CC(=O)Nc1ccc(OS(=O)(=O)c2cc(Cl)ccc2C)cc1,inactive
16,CCOc1ccc(CCNC(=O)CSCc2ccc(C)cc2)cc1OCC,inactive
17,CCOCCCn1c(=N)c(C(=O)NCc2ccco2)cc2c(=O)n3ccccc3nc21,inactive
18,Cc1ccc(/C(=N/Nc2nc3ccccc3s2)C2=C(O)c3ccccc3C2=O)cc1,inactive
19,O=[N+]([O-])c1ccc(C2NS(=O)(=O)N=C3CCCCCN32)cc1 (centres undefined),inactive
20,c1csc(CNc2nc(Oc3ccncc3)c3sccc3n2)c1,inactive
21,Cc1ccc2nc3c(cc(C(=O)NCCc4ccccc4)c(=N)n3CCCN3CCOCC3)c(=O)n2c1,inactive
22,COc1cc(Cl)cc(/C=N\NC(=O)c2ccc3c(c2)OCO3)c1O,inactive
23,CC(C)(C)OC(=O)NCc1ccc(CNC(=O)c2[nH]cnc2C(=O)NC2CCN(C(=O)OC(C)(C)C)CC2)cc1,20 µM (active)
24,O=C(Oc1ccc(OC(=O)C2CCC2)cc1)C1CCC1,inactive
25,COc1cc(N2C(=O)C=CC2=O)ccc1N1C(=O)C=CC1=O,15 µM (active)
26,O=c1[nH]c(=O)c2nc3c4ccccc4c4ccccc4c3nc2[nH]1,inactive

row,SMILES,Potency
1,NC(=O)c1cc(S(=O)(=O)NCc2ccccc2)cs1,inactive
2,CCCc1nnc(SCC(=O)Nc2cccc(Cl)c2Cl)o1,inactive
3,CN1CCN(C(=O)c2ccc(C(F)(F)F)cc2)CC1,inactive
4,O=c1oc2c(CN3CCCCC3)c(O)ccc2cc1-c1nc2ccccc2[nH]1,inactive
5,O=C(O)c1ccc(/C=C/c2nc(O)c3c4c(sc3n2)CCC4)cc1,inactive
6,COc1ccc(-c2[nH]c(-c3ccc4c(c3)OCO4)nc2-c2ccccc2)cc1,44.7 µM (active)
7,N#CC1=C(N)OC2=C(CC/C2=C\c2ccccc2Cl)C1c1ccccc1Cl (centres undefined),inactive
8,CCCCC(=O)N/N=C/c1ccc(-c2ccc([N+](=O)[O-])cc2)o1,inactive
9,CCOC(=O)c1sc(NC(=O)c2ccoc2C)c(C(N)=O)c1C,inactive
10,COc1cc(CN2CCC3(CCC(CNC(=O)c4ccccc4)O3)CC2)cc(OC)c1 (centres undefined),11.2 µM (active)
11,CC(C)CN(CC(C)C)C(S)=Nc1ccc(Cl)cc1,inactive
12,CCCCCCCCN1C(=O)[C@H](CC(=O)NCc2cccs2)C[C@@]2(C(=O)OCC)CCCC=C12,39.8 µM (active)
13,Cc1ccc(OCCSc2nc3ccccc3n2CC(=O)N2CCCCC2)c(C)c1,35.5 µM (active)
14,O=c1nc2ccc(Cl)cn2c2ccc(S(=O)(=O)N3CCOCC3)cc12,inactive
15,O=C(COC(=O)/C=C/c1ccc(S(=O)(=O)N2CCc3ccccc32)cc1)NC1CCS(=O)(=O)C1 (centres undefined),inactive
16,COC(=O)c1ccc(NCc2c(O)ccc(O)c2Br)cc1Cl,28.2 µM (active)
17,CCOCCCn1c(=N)c(C(=O)NCCN2CCOCC2)cc2c(=O)n3cccc(C)c3nc21,inactive
18,O=C(NCc1cccs1)C(Cc1ccccc1)n1cccc1 (centres undefined),inactive
19,Cc1ccc(C)c(OCCn2nnc3ccccc32)c1,inactive
20,CC(C)C(=O)Nc1ccc(S(=O)(=O)Nc2nccc(/C=C/c3ccccc3)n2)cc1,inactive
21,NC(=O)c1nsc(C(=O)N(Cc2cccnc2)C(C(=O)NC2CCCC2)c2ccc(F)cc2)c1N (centres undefined),inactive
22,CCN(CC)C(=O)CSC(Nc1cccc(F)c1)=C(C#N)C#N,inactive
23,O=[N+]([O-])c1cc(/C=N/N=C(/Nc2ccccn2)c2ccccn2)ccc1O,2.67 µM (active)
24,COc1ccccc1-n1nnnc1S(=O)(=O)Cc1ccc(Cl)cc1,25.1 µM (active)
25,CC1=CC(C)(C)Nc2ccc(OC(=O)CN3C(=O)c4ccccc4C3=O)cc21,25.1 µM (active)
26,CSC1=NCCN1S(=O)(=O)c1ccc(C)cc1,inactive

row,SMILES,Potency
1,COc1ccc(S(=O)(=O)N2CCN(Cc3cc(OC)c(OC)cc3OC)CC2)cc1,inactive
2,CCCCn1nc(NC(=O)CCC)c2cc3cc(OC)ccc3nc21,inactive
3,CCCC(=O)NC(N=C(S)Nc1ccc(N=Nc2ccccc2)cc1)C(Cl)(Cl)Cl (centres undefined),22.4 µM (active)
4,COc1ccc(/C=C2\SC(=S)N(NS(=O)(=O)c3ccccc3)C2=O)c(OC)c1,39.8 µM (active)
5,Nc1cccc2c1C(=O)N(Cc1cccc(Cl)c1)C2=O,inactive
6,CCN(CC)c1nc(-c2ccccc2)ncc1S(=O)(=O)c1ccc(C)cc1,inactive
7,CCOc1ccc(N(C)S(=O)(=O)c2c[nH]cn2)cc1,inactive
8,CCOCCCn1c(=N)c(C(=O)NC(C)c2ccccc2)cc2c(=O)n3cc(C)ccc3nc21 (centres undefined),inactive
9,CCN(CC)CCNS(=O)(=O)c1ccc2c3c(cccc13)C(=O)N2,inactive
10,COc1ccccc1N/C=C/c1onc(C)c1[N+](=O)[O-],inactive
11,CNC(=O)c1ccc(NC(=O)C2CCN(S(=O)(=O)c3cccc(C(F)(F)F)c3)CC2)cc1,inactive
12,NC(=O)c1cc(N2C(=O)C=CC2=O)ccc1Cl,35.5 µM (active)
13,Cc1cccc(N2CCN(C(=O)Cc3ccccc3[N+](=O)[O-])CC2)c1C,inactive
14,Cc1cc(C)c(S(=O)(=O)Nc2cc(SCC(=O)O)c(O)c3ccccc23)cc1C,20 µM (active)
15,COc1ccc(C2C=C(c3ccccc3)Nc3ncnn32)cc1 (centres undefined),inactive
16,CC(C)c1c(C(=O)N/N=C/c2ccco2)nnn1-c1nonc1N,inactive
17,Cc1cccc(NC(=O)c2nc[nH]c2C(=O)N[C@@H](C)c2ccccc2)c1,28.2 µM (active)
18,COc1cccc(C2C=C(c3ccc(Br)s3)Nc3ncnn32)c1OC (centres undefined),inactive
19,COCCCNC(=O)/C(C#N)=C/c1c(N2CCN(c3ccccc3)CC2)nc2ccccn2c1=O,inactive
20,Cc1c(C)c2cc3c(c(C)c2oc1=O)OCN(CCc1ccccc1)C3,inactive
21,Cc1cc(C)cc(OCC(O)CN2CCC(CN3C(=O)c4cccc5cccc(c45)C3=O)CC2)c1 (centres undefined),28.2 µM (active)
22,O=C(Nc1ccccc1N1CCOCC1)c1cc(Br)c(Br)s1,inactive
23,CC(C)=CCC/C(C)=C/CNC(=O)C[C@H]1C[C@H](C(=O)N2CCOCC2)[C@@]2(CCC3CCCC3)c3[nH]c4cc(CCC(=O)N(C)C)ccc4c3CCN2C1=O,35.5 µM (active)
24,CCC(C)c1ccc(S(=O)(=O)N2CCN(C(C)CC(=O)O)CC2)cc1 (centres undefined),inactive
25,Cn1c2ccccc2c(=O)c2cc(NCCCN3CCOCC3)ccc21,inactive
26,COc1ccc(CCC(=O)OCC(=O)Nc2ccc(OC)c(OC)c2)cc1OC,inactive
